Assay results as given in PubChem BioAssay AID1159580 (chemical genetic matrix, 2015).
Out of some 5,500 compounds screened, about 2,000 (36%) were called active. About 18% were inconclusive and are not listed. No stated cut-off is given here; in the data, active means normalized growth mostly below about 0.91 (no sharp cut-off); inconclusive means no clear call, values can overlap the other calls; inactive means mostly above about 0.92. Some of the results follow.

Assay: chemical genetic growth profiling, strain panel (AID 1159580);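 further: tested at 20 µM; growth read once vehicle control cultures reached saturation at 30 °C; 1 = growth at the plate median or of vehicle wells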
Conditions: S. cerevisiae deletion strains, growth OD

Measured: normalized growth

Nc1ccc(C(=O)O)c(O)c1 (tested in a mixture with another compound)
inactive: locus YBR021W, strain FUR4, stronger effect = lower value 1 | locus YBR229C, strain ROT2, stronger effect = lower value 0.988 | locus YCL029C, strain bik1, stronger effect = lower value 0.993 | locus YDL035C, strain GPR1, stronger effect = lower value 0.989 | locus YDL074C, strain BRE1, stronger effect = lower value 1.01 | locus YDL101C, strain DUN1, stronger effect = lower value 0.995 | locus YDL134C, strain PPH21, stronger effect = lower value 0.994 | locus YDL185W, strain tfp1, stronger effect = lower value 0.993 | locus YDL192W, strain arf1, stronger effect = lower value 0.988 | locus YDR101C, strain arx1, stronger effect = lower value 1.02 | locus YDR162C, strain NBP2, stronger effect = lower value 0.995 | locus YDR318W, strain mcm21, stronger effect = lower value 0.992 | locus YDR388W, stronger effect = lower value 0.981 | locus YDR502C, strain sam2, stronger effect = lower value 1.02 | locus YEL061C, strain CIN8, stronger effect = lower value 0.994 | locus YER110C, stronger effect = lower value 0.976 | locus YER155C, strain BEM2, stronger effect = lower value 0.999 | locus YER167W, strain BCK2, stronger effect = lower value 0.985 | locus YGL078C, strain dbp3, stronger effect = lower value 0.992 | locus YGL086W, strain mad1, stronger effect = lower value 1.03 | locus YGL248W, strain PDE1, stronger effect = lower value 0.994 | locus YGR135W, strain pre9, stronger effect = lower value 0.945 | locus YGR252W, strain gcn5, stronger effect = lower value 0.963 | locus YHR030C, strain SLT2, stronger effect = lower value 0.993 | locus YHR079C, strain IRE1 (second series), stronger effect = lower value 0.98 | locus YHR094C, strain hxt1, stronger effect = lower value 0.977 | locus YHR129C, strain ARP1, stronger effect = lower value 0.998 | locus YHR200W, strain rpn10, stronger effect = lower value 0.988 | locus YIL066C, strain RNR3, stronger effect = lower value 0.996 | locus YIL073C, strain SPO22, stronger effect = lower value 1.01 | locus YIL125W, strain kgd1, stronger effect = lower value 0.988 | locus YIR030C, strain dcg1, stronger effect = lower value 0.979 | locus YJL095W, strain BCK1, stronger effect = lower value 1.02 | locus YJL134W, strain LCB3, stronger effect = lower value 0.994 | locus YJL168C, strain set2, stronger effect = lower value 0.976 | locus YJL187C, strain SWE1 (second series), stronger effect = lower value 1.01 | locus YJR043C, strain POL32, stronger effect = lower value 0.981 | locus YJR075W, strain HOC1, stronger effect = lower value 0.988 | locus YKL009W, strain mrt4, stronger effect = lower value 1 | locus YKL068W, stronger effect = lower value 0.992 | locus YKL085W, strain MDH1 (second series), stronger effect = lower value 0.984 | locus YKL085W, strain MDH1, stronger effect = lower value 0.984 | locus YKL190W, strain CNB1, stronger effect = lower value 0.998 | locus YKR001C, strain vps1, stronger effect = lower value 0.998 | locus YLR039C, strain RIC1, stronger effect = lower value 1.06 | locus YLR058C, strain SHM2, stronger effect = lower value 0.989 | locus YLR102C, strain apc9, stronger effect = lower value 0.983 | locus YLR262C, strain YPT6, stronger effect = lower value 1.02 | locus YLR268W, strain sec22, stronger effect = lower value 0.992 | locus YLR330W, strain CHS5, stronger effect = lower value 0.994 | locus YLR342W, strain FKS1 (second series), stronger effect = lower value 0.968 | locus YLR371W, strain rom2, stronger effect = lower value 0.977 | locus YLR418C, strain cdc73, stronger effect = lower value 0.957 | locus YML016C, strain PPZ1, stronger effect = lower value 0.99 | locus YML032C, strain rad52, stronger effect = lower value 0.994 | locus YML124C, strain tub3, stronger effect = lower value 0.989 | locus YMR078C, strain ctf18, stronger effect = lower value 0.978 | locus YMR223W, strain ubp8, stronger effect = lower value 0.964 | locus YMR307W, strain GAS1, stronger effect = lower value 0.909 | locus YNL067W, strain RPL9B, stronger effect = lower value 1.02 | locus YNL128W, strain TEP1, stronger effect = lower value 0.995 | locus YNL153C, strain GIM3, stronger effect = lower value 1.04 | locus YNL233W, strain BNI4, stronger effect = lower value 1.01 | locus YNL250W, strain rad50, stronger effect = lower value 0.981 | locus YNL271C, strain bni1, stronger effect = lower value 0.991 | locus YNL298W, strain CLA4, stronger effect = lower value 0.983 | locus YNL307C, strain MCK1, stronger effect = lower value 0.981 | locus YNR052C, strain pop2, stronger effect = lower value 0.991 | locus YOL006C, strain TOP1, stronger effect = lower value 1.08 | locus YOL012C, strain htz1 0.929 | locus YOL147C, strain pex11, stronger effect = lower value 0.988 | locus YOR061W, strain CKA2, stronger effect = lower value 0.993 | locus YOR069W, strain VPS5, stronger effect = lower value 0.988 | locus YOR136W, strain idh2, stronger effect = lower value 0.987 | locus YOR144C, strain elg1, stronger effect = lower value 0.977 | locus YOR184W, strain ser1, stronger effect = lower value 0.971 | locus YOR316C, strain cot1, stronger effect = lower value 0.986 | locus YPR119W, strain clb2, stronger effect = lower value 0.984 | locus YPR141C, strain kar3, stronger effect = lower value 0.984 | locus YPR163C, strain tif3, stronger effect = lower value 0.979 | locus YPR167C, strain met16, stronger effect = lower value 0.981 | strain wtn01, stronger effect = lower value 1.01
